D2 ag-1 = agonists of human D2 dopamine receptor (beta-arrestin) | activation, % (no concentration beside the values) | P14416 | DiscoveRx PathHunter D2 beta-arrestin, luminescence, 90 min; 100% = 57 uM dopamine signal | 360,000 compounds, 0.084% hits; in the data active = activation above about 40%; inconclusive = between about 15% and that limit
Target sequence (P14416 whole entry, looked up): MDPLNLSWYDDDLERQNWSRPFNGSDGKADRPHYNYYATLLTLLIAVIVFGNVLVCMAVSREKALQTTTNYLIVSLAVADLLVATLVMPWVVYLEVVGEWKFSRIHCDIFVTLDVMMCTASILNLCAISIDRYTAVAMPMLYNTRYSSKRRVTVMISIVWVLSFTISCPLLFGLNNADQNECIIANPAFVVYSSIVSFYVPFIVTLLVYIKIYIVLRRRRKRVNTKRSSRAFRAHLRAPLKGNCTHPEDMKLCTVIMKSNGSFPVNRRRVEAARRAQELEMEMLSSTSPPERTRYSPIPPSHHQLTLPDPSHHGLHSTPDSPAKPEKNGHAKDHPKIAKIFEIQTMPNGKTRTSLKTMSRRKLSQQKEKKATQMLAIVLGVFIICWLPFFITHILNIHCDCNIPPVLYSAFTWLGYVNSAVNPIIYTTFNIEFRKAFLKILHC
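DiscoveRx PathHunter D2 beta-arrestin cells (2,100/well) attached overnight, then compound-stimulated 90 min at 37 C in HBSS/10 mM HEPES/0.1% Tween-20 buffer; beta-galactosidase complementation read by luminescence after 1 h at ambient temperature. Dopamine 57 uM final (EC100) as control.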
D2 ag-2 = activates the human D2 dopamine receptor; P14416; HEK293 T-REx D2 cells, calcium flux agonist mode; activation, % at 2 µM; 340,000 compounds, 0.53% hits;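 active = activation over 3 SD above normal in the single-dose calcium agonist read, cut at about 30% in these data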; also: 0% is about no effect
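Agonism is scored from calcium flux in a force-coupled, inducible HEK293 cell line expressing D2, read kinetically for 180 s after compound addition against dopamine controls.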
LDHA block = LDHA (human) enzyme inhibition; purified LDHA, NADH/diaphorase-resazurin fluorescence; active compounds read low; P00338; activity change, % (values are at about 110 or 230 µM); 480,000 compounds, 0.15% hits; in the data active = activity change below about -30%; inconclusive = mostly about -25% to -30%;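 also: plate controls were DMSO wells for no effect and wells without enzyme for full effect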
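Enzyme activity of human lactate dehydrogenase 5 (2 nM; 0.06 mM NADH, 0.2 mM pyruvate, 5 min, RT) is measured via a resazurin/diaphorase fluorescence readout of residual NADH.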
D2 PAM-1 = D2 dopamine receptor (human) potentiation; 340,000 compounds, 0.34% hits; HEK293 T-REx D2, calcium flux, EC20 dopamine potentiation; AID 485347; potentiation, % at 10 µM;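 active = potentiation over 3 SD above the plate norm, cut at about 30% in these data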; also: 0% is about no effect
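Primary screen. Calcium kinetics in induced HEK293 T-REx D2 cells: compound pre-addition 180 s, EC20 dopamine, 180 s more.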
D2 antag = antagonizes the human D2 dopamine receptor. P14416. HEK293 TREx D2 cells, calcium flux, dopamine EC80. inhibition, % at 10 µM. 340,000 compounds, 2% hits. AID 485344; in the data active = inhibition above about 30%; inactive = below that, where a call was filed; also: 0% is about no effect
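Overnight-induced (tetracycline, 30 C) HEK293 T-REx cells carrying force-coupled D2 receive a no-wash calcium dye, then compound, then EC80 dopamine at 180 s; signals are read kinetically throughout.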
D2 PAM-2 = potentiates the human D2 dopamine receptor allosterically. P14416. DiscoveRx D2 beta-arrestin cells, luminescence, 90 min; 100% = 57 uM dopamine signal. potentiation, % (no concentration beside the values). 360,000 compounds, 0.23% hits; in the data active = potentiation above about 50%; inconclusive = mostly about 30% to 49%
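D2 cells co-treated with compound plus 50 nM dopamine (EC20) for 90 min at 37 deg C to detect potentiation. Beta-arrestin recruitment was read as enzyme-fragment luminescence after 1 h at ambient temperature. Full response was set by 57 uM dopamine.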
An asterisk follows results filed as active; ? = inconclusive; . = no result given. In the library only some 2.1% were active in any assay of this set; here they are far more common.

SMILES	D2 ag-1	D2 ag-2	LDHA block	D2 PAM-1	D2 antag	D2 PAM-2
COc1cccc(/C=C/C(=O)OCC(=O)c2ccc(Br)cc2)c1	-1	.	-3	.	.	-4
COc1cc2[nH]c(=S)nc(NCc3ccc(C)cc3)c2cc1OC	1	0	-6	-5	41*	-11
COc1cccc(CNC(=O)c2cc3cc(OC)ccc3[nH]2)c1	.	.	2	.	.	.
Cc1ccc(/C=N\NC(=O)CCc2n[nH]c(=O)[nH]c2=O)o1	8	0	0	50*	9	-5
COc1c(C)cc(Br)cc1C(=O)O	-1	1	-5	-9	40*	-5
Cc1nnc(N/N=C/c2c(Cl)cccc2Cl)n1N	4	0	41	-4	4	14
Cn1c(=O)c2sccc2n(CC(=O)NCCC2=CCCCC2)c1=O	-2	0	-1	-2	-10	-17
CC(=O)NC1CC2CCC(C1)N2Cc1ccc(C)cc1 (stereo not given)	2	1	0	-20	51*	-41
N/C(=N\OC(=O)c1cccs1)c1cccc(Br)c1	?	0	-8	5	-11	23
O=C(/C=C/c1ccccc1OCc1cccnc1)c1ccc(O)cc1	.	.	1	.	.	.
O=C1C(=O)c2cccnc2-c2ncccc21	56*	.	18	.	.	?
O=[N+]([O-])c1ccccc1NCCNS(=O)(=O)c1ccc(Cl)cc1	-4	2	-6	-2	34*	-15
Cc1nn(C)c(C)c1N1C(=O)c2cccc3c(Br)ccc(c23)C1=O	-2	0	-2	7	-26	-12
O=C(NC(c1ccc(Cl)cc1)c1cccnc1)C1CCCCC1 (stereo not given)	.	.	-6	.	.	.
COc1cc(/C=C2\SC(c3ccc(C)cc3)=NC2=O)ccc1O	-4	4	7	-4	32*	-17
Cc1c(OCC(=O)N[C@@H](Cc2ccccc2)C(=O)O)ccc2c3c(c(=O)oc12)CCC3	3	-1	-1	4	10	4
Cc1ccc(S(=O)(=O)Cc2nc(-c3ccc(C(=O)NCCN4CCCCCC4)cc3)oc2C)cc1	.	.	-1	.	.	.
Cc1ccc(NC(=O)C2OCCc3ccccc32)cc1C (stereo not given)	-4	-2	-8	12	42*	-7
OCCC1CN(CCCc2ccccc2)CCN1Cc1ccc(F)cc1 (stereo not given)	-2	1	-9	-18	29	-32
Cc1cc(F)ccc1S(=O)(=O)N1CCCOC1CNC(=O)C(=O)NCCCN1CCOCC1 (stereo not given)	3	32*	-4	-7	20	-23
Cc1ccccc1N1CCN(Cc2c[nH]c3ccccc23)CC1	-4	0	-5	-19	40*	-19
COc1ccc(NC(=O)c2c(NC(=O)CCC(=O)O)sc3c2CCC(C(C)(C)C)C3)cc1 (stereo not given)	.	.	-30*	.	.	.
COc1cccc(/C(O)=C2\C(=O)C(=O)N(CCc3ccccc3)C2c2ccc(O)cc2)c1 (stereo not given)	.	.	-16	.	.	.
CCn1c2ccccc2c2cc(CNCc3ccc(OC)cc3OC)ccc21	3	8	-7	-28	35*	-3
O=C1c2cccc3c(O)ccc(c23)C(=O)N1Cc1ccccc1	8	101*	13	-19	34*	17
SMILES	D2 ag-1	D2 ag-2	LDHA block	D2 PAM-1	D2 antag	D2 PAM-2
CCc1cc(C(c2ccc(OC)cc2)N2CCOCC2)c(NC(=O)c2ccco2)s1 (stereo not given)	.	.	3	.	.	.
O=C(NCCc1ccccc1)c1ccc(CS(=O)(=O)c2ccc(Cl)cc2)o1	-3	0	-3	0	31*	-12
CCC(=O)Oc1ccc(C(=O)Nc2c[nH]c(=O)[nH]c2=O)cc1	-2	2	2	-2	35*	8
Brc1ccc(C2=Nc3cccc4cccc(c34)N2)o1	?	1	11	4	-10	84*
COc1ccc(-c2ccc(CCC(=O)NC3CCCCC3)o2)cc1	.	.	4	.	.	.
Cc1cs/c(=N\N=C\c2ccccc2)n1Cc1ccco1	-1	1	3	-4	1	2
CC(C)N(C(=O)CSc1nc2ccccc2n1Cc1ccccc1)C(C)C	-6	-1	-7	36*	-25	-17
